CHT allo act: human CHT allosteric activation; Q9GZV3; CHT-expressing cells, membrane potential dye, choline EC20; active compounds read high; LV-AA mutant CHT in HEK293 cells; B-score at 10 µM; actives 0.49% (n = 310,000);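 active means initial fluorescence not abnormally high and integrated response B-score, plate-corrected, over 3 SD above library mean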
EP2 antag: EP2 receptor (human) inhibition | actives 0.52% (n = 260,000) | inhibition, % at 25 µM | C6 glioma cells expressing human EP2, cAMP TR-FRET; cells stimulated with saturating PGE2;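 active means percent inhibition above 40 after rounding to a whole number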;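 further: rat C6 glioma host cells with rolipram phosphodiesterase inhibitor present; the protocol text gives 20 µM as final concentration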
Target sequence (P43116 whole entry, looked up): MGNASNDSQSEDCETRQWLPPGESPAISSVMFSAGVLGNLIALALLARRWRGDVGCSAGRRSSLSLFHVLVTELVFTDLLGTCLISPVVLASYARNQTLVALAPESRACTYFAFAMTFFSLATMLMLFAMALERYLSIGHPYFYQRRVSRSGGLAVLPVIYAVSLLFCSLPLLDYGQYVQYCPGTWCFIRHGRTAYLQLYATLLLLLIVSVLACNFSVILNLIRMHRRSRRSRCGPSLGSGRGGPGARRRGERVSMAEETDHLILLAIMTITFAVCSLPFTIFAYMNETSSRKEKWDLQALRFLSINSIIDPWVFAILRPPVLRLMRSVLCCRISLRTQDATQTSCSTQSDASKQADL
CHT block: inhibits the human high affinity choline transporter | Q9GZV3 | CHT-expressing cells, membrane potential dye, choline response; active compounds read low | B-score at 10 µM | actives 0.86% (n = 310,000) | AID 488975;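 active means B-score over 3 SD under the library average, and starting fluorescence ratio not unusually high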;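 further: choline stimulus applied at its EC90 after an EC20 pre-addition; B-score computed on integrated fluorescence ratio after choline addition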
EP2 mod: EP2 receptor (human) modulation. induction, % at 25 µM. actives 0.83% (n = 260,000). P43116. AID 940. EP2-expressing cells, cAMP HTRF FRET, PGE2 co-stimulation;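 active means compounds whose cAMP rise, as percent of the full-agonist control response, exceeds 60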;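 further: rat C6 glioma line stably carrying human EP2 under a CMV promoter; the protocol text gives 20 µM as final concentration; 100% = response of wells given 1 µM PGE2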
CHT block conf: human CHT inhibition, confirmatory screen; shares compounds with CHT block; CHT-expressing cells, choline membrane potential dye; LV-to-AA substituted CHT, HEK293 cells; CHT activity remaining % of control (active compounds read low), % at 10 µM; actives 70% (n = 2,400); AID 493221;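 active means choline transporter activity left, mean of duplicates at 10 µM, below buffer-only control mean minus 3 SD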;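 further: depolarization triggered by choline at its EC90 following an EC20 pre-addition; 0% = hemicholinium-3 full block and 100% = buffer-only control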
HEK293 MPD ctr: counter-screen for CHT inhibitors: effect in parental HEK293 cells; actives 4% (n = 2,400); membrane potential ratio readout (active if shifted either direction beyond buffer ±3SD; no single direction) at 10 µM; shares compounds with CHT block; membrane potential dye, choline response; active = decrease or increase beyond buffer ±3SD;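 further: parental cells lack the transporter so any hit is non-specific; ratio is peak minus trough fluorescence over baseline after EC90 choline challenge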
CHT activ conf: human CHT activation, confirmatory screen; shares compounds with CHT allo act; CHT-expressing cells, membrane potential dye fluorescence (FDSS); % of choline EC20–EC90 response window; HEK293 expressing CHT LV-AA mutant; choline added at its EC20; activation, % at 10 µM; actives 91% (n = 2,500);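 active means primary screen active, with duplicate mean activation above negative control mean plus 3 SD, cut at about 11% in these data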
HEK293 MP dye: counter-screen for CHT activators: effect in parental HEK293 cells | membrane potential dye fluorescence (FDSS); measured after EC20 choline addition | shares compounds with CHT allo act | actives 62% (n = 2,500) | ratio readout change at 10 µM, hits read low;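 active means duplicate-averaged ratio beyond 3 SD from buffer wells, up or down, though filed actives are nearly all decreases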
Numbers without * were called inactive; i = inactive; x = no result given. Sampled rows, rich in hits. Any-hit rate of the full collection: about 2%.

SMILES	CHT allo act	EP2 antag	CHT block	EP2 mod	CHT activ conf	HEK293 MP dye	others
Cc1nn(CC(=O)N2C(C)CCCC2C)c(=O)c2cc3ccsc3n12 (stereo unspecified)	x	x	x	-37.7	x	x
COc1ccccc1C(=O)Nc1ccnn1C1CCN(C/C=C/c2ccc(F)cc2)CC1	i	x	i	x	6.8	i
Cn1c(Cc2ccccc2)nnc1SCC(=O)Nc1cccc(S(=O)(=O)NC2=NCCCCC2)c1	i	4.7	i	31.1	x	x
N#Cc1c(SCc2ccc(Cl)cc2)sc(C(=O)c2ccccc2)c1N	i	6.8	i	23.3	x	x
O=[N+]([O-])c1ccc(-c2csc3[n+]2CCS3)cc1	8.89*	17.3	i	13.3	74.3*	-69.2*
CCOc1ccccc1NC(=O)COc1coc(CN2CCc3ccccc32)cc1=O	i	x	i	x	x	x
Cc1cc(C)c2c(n1)sc1c(N3CCN(CCO)CC3)ncnc12	i	6.7	i	15.3	x	x
COCCCNC(=O)C(=O)NCc1ccccn1	x	7.1	x	-18.0	x	x
COc1cccc(CN2CCN(C(=O)c3ccc(OC)c(OC)c3)CC2)c1	x	10.3	x	-15.7	x	x
NC(N)=Nc1nc(-c2ccccc2)c2ccccc2n1	8.07*	5.2	i	1.8	24.1*	-52.1*
CN(CCNC(=O)c1cn(C)c2ccc(S(=O)(=O)N(C)C)cc2c1=O)CCc1ccccc1	i	2.9	i	-11.7	23.3*	-26.3*
N#CC1=C(N)Oc2n[nH]c(-c3cccs3)c2C1c1ccc(O)cc1 (stereo unspecified)	x	13.1	x	-26.8	x	x
COc1cc(OC)c(-c2nc(-c3ccncc3)no2)cc1OC	i	x	i	x	44.7*	-43.4*
CC(C)(C)CC(C)(C)NC(=S)Nc1ccc2nc(-c3ccccn3)c(-c3ccccn3)nc2c1	i	10.6	-8.36*	36.3	x	x	CHT block conf=45.2%*;HEK293 MPD ctr=i
COc1cc(/C=C2\NC(=S)N(C)C2=O)ccc1O	i	6.7	i	-8.6	x	x
CC1CCc2c(sc3ncn(C4CCN(CC(=O)N(C)C)CC4)c(=O)c23)C1 (stereo unspecified)	x	10.4	x	-0.2	x	x
CC[n+]1c(C)n(-c2ccccc2)c2ccc(C(=O)OC)cc21	7.54*	3.6	i	0.1	32.1*	-29*
Cc1ccccc1-c1nc(CN2CCC(C(=O)NCCCN3CCOCC3)CC2)c(C)o1	i	6.4	i	11.9	40.1*	-25.9*
CN1CCN(C=Nc2nc3ccccc3nc2N2CCCC2)CC1	6.68*	8.3	i	20.9	25.5*	-51.9*
O=C(CNC1=NCCC1)c1ccc2c(c1)OCCO2	i	7.7	i	4.1	36.3*	-28.3*
Cc1cc(NCCCn2ccnc2)n2nc(-c3ccc(Cl)cc3)cc2n1	8.93*	13.8	i	-30.0	37.7*	-80.1*
COc1cccc(-c2csc(N3CCN(CC(=O)Nc4cc(OC)ccc4OC)CC3)n2)c1	x	7.6	x	-91.3	x	x
COC(=O)c1ccccc1NC(=S)NC(=O)COc1ccccc1	i	9.6	i	20.1	x	x
Cn1c(-c2ccccn2)[n+](C)c2ccccc21	i	7.8	i	28.9	44.0*	-36.9*
COc1cc(OC)cc(C(=O)N[C@H](C(=O)OCC(=O)c2ccc3c(c2)NC(=O)CO3)C(C)C)c1	i	7.8	i	9.4	x	x
SMILES	CHT allo act	EP2 antag	CHT block	EP2 mod	CHT activ conf	HEK293 MP dye	others
CCC(c1nnnn1C1CCCCC1)N1CCN(C)CC1 (stereo unspecified)	x	12.2	x	0.5	x	x
O=C(O)/C=C/C(=O)Nc1ccc2c(c1)C(=O)c1ccccc1C2=O	i	9.1	i	-6.6	28.2*	-26.6*
Cc1ccc(-c2nc3cnccn3c2Nc2ccc3c(c2)OCO3)cc1	i	12.9	i	-22.0	x	x
COC(=O)CN1C(c2cccc(Cl)c2)=Nc2ccc(Cl)cc2C1c1ccccc1 (stereo unspecified)	i	4.7	i	41.3	29.6*	i
Cc1nnc(SCCn2c(N3CCCCC3)nc3c2c(=O)n(C)c(=O)n3C)s1	i	5.3	i	x	x	x
COc1ccc(N2CCN(C(c3ccccc3F)c3nnnn3C3CCCCC3)CC2)cc1 (stereo unspecified)	x	7.6	x	18.9	x	x
Cc1ccc(-c2nn3c(C)nnc3s2)cc1NC(=O)c1cccnc1	8.27*	12.1	i	17.3	58.7*	-54.4*
CC(=O)NC1=C(NC2CCS(=O)(=O)C2)C(=O)c2ccccc2C1=O (stereo unspecified)	i	7.6	i	23.4	x	x
CNC(=S)N(CCN1CCOCC1)Cc1cc2cc3c(cc2[nH]c1=O)OCO3	x	8.6	x	-142.4	x	x
CSc1ccc(-c2sc(Nc3ccccc3)n[n+]2-c2ccccc2)cc1	8.2*	x	i	x	15.2*	i
NC(=O)c1no[n+]([O-])c1N	x	2.9	x	-4.3	x	x
CC1CCN(CCCn2c(SCC(=O)Nc3ccccc3Cl)nc3ccccc3c2=O)CC1	6.38*	7.3	i	-37.6	51.7*	-34.2*
O=C(C1CC1)N1CCN(c2ccnc3cc(Cl)ccc23)CC1	7.33*	5.9	i	-11.9	65.5*	-67.4*
Cc1ccccc1CCN(Cc1cc2ccc(C)c(C)c2[nH]c1=O)C(=O)c1cccnc1	x	21.6	x	-49.5	x	x
COc1ccc(C2(C(=O)NCc3ccc(Cl)c(Cl)c3)CCOCC2)cc1OC	x	6.6	x	-43.5	x	x
Cc1nn2c(NCCCN3CCOCC3)c3c(nc2c1-c1cccs1)CCC3	x	9.7	x	-10.8	x	x
CC1CCN(Cc2c(C(=O)N/N=C/c3ccc(C(C)(C)C)cc3)nnn2-c2nonc2N)CC1	7.01*	x	i	x	13.6*	i
O=C(Nc1ccccc1C(=O)NCCN1CCOCC1)c1cccc([N+](=O)[O-])c1	i	x	i	x	57.7*	-57*
Cc1ccccc1-c1nc(CN2CCC(C(=O)NCCN3CCOCC3)CC2)c(C)o1	i	x	i	x	x	x
COc1ccc(-c2c(C)[nH]n3c(=O)c(C)c(C)nc23)cc1	x	11.6	x	-31.7	x	x
O=C(Nc1ccc(F)c(Cl)c1)C1CC(=O)n2ncnc2N1 (stereo unspecified)	x	8.0	x	-56.8	x	x
CC1=NC(C)(C)Cc2cc(C)c(C)cc21	i	9.8	-8.21*	13.4	x	x	CHT block conf=41.6%*;HEK293 MPD ctr=i
COc1ccc(OC)c2c(C)cc(NCCN3CCOCC3)nc12	9.19*	5.8	i	8.0	65.2*	-60.1*
CCOC(=O)C1C(=O)NC(c2ccccc2)=NC1c1cccc(Br)c1 (stereo unspecified)	i	5.5	i	11.2	x	x
CC(C)CCC(CCNCc1ccccn1)c1ccc(Cl)cc1 (stereo unspecified)	i	x	i	x	32.7*	i
